Experiment [1] has as its target Solute carrier family 12 member 5 (Homo sapiens) (UniProt Q9H2X9). Kind of experiment: retest of KCC2 transport modulators without sodium – cell-based, HEK293 KCC2, thallium flux, secondary assay, confirmation (AID 1713;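 active = thallium flux slope above the same plate's solvent-only control mean plus 3 SD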). Particulars: FluoZin2 fluorescence, at 10 µM, stronger effect = higher value.
The nature of experiment [2]: PubChem AID 1714.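 Note: raw slope of fluorescence over initial fluorescence between 10 and 20 s after thallium.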 Particulars: HEK293-KCC2 + bumetanide/ouabain, thallium flux FluoZin2; at 10 µM; stronger effect = higher value.
The target in experiment [3] is Solute carrier family 12 member 5 (Homo sapiens) (UniProt Q9H2X9). Kind of experiment: retest of KCC2 transport modulation, ouabain-free – cell-based, HEK293 KCC2, thallium flux, FluoZin2, secondary assay 2, confirmation (AID 1715;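 active = thallium flux slope more than 3 SD above or below the plate's solvent-only control mean, mostly below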;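 note: raw slope with 0.1% DMSO as baseline and bumetanide as block control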). To be noted: HEK293-KCC2, thallium flux FluoZin2 fluorescence; at 10 µM; actives lie on both sides; F/F0 rise rate, 10–20 s post-thallium.

Experiment [4] can be described thus: compound effects on native HEK Tl+ uptake – HEK cells, counterscreen 1, counter-screen for KCC2 modulator project, confirmation (AID 1716;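 active = thallium flux rate significantly above the same plate's solvent-only control wells, beyond their mean plus 3 SD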). To be noted: HEK293 parental cells, thallium flux FluoZin2, ouabain; at 10 µM; baseline-ratio fluorescence slope, 10–20 s after thallium. A general note: Counterscreens check selectivity or assay interference.
Experiment [5] concerns the target Solute carrier family 12 member 5 (Homo sapiens) (UniProt Q9H2X9). Kind of experiment: modulation of KCC2 thallium flux in HEK cells – cell-based, ouabain, retest, confirmation (AID 1717).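 Note: slope of initial-normalized fluorescence between seconds 10 and 20 after thallium.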 To be noted: HEK293-KCC2, thallium flux FluoZin2 fluorescence, at 10 µM, bidirectional: low = inhibitor, high = activator.
Experiment [6] can be described thus: native HEK Tl+ uptake effects, second counter-screen – HEK cells, counterscreen 2, counter-screen for KCC2 modulator project, confirmation (AID 1718;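 active = thallium flux slope above the same plate's solvent-control mean plus 3 SD in both duplicate wells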;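 note: run without ouabain in cells lacking the KCC2 cotransporter; slope of fluorescence scaled to its starting value between 10 and 20 s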). Particulars: HEK293 parental, thallium flux FluoZin-2 fluorescence slope; at 10 µM.

Each structure is given as a SMILES string. This is one part of the list. Inconclusive results are not listed. Values without a mark were called inactive. The source made the active and inactive calls.

Sequence of Solute carrier family 12 member 5 (Homo sapiens) (Q9H2X9 whole entry, looked up): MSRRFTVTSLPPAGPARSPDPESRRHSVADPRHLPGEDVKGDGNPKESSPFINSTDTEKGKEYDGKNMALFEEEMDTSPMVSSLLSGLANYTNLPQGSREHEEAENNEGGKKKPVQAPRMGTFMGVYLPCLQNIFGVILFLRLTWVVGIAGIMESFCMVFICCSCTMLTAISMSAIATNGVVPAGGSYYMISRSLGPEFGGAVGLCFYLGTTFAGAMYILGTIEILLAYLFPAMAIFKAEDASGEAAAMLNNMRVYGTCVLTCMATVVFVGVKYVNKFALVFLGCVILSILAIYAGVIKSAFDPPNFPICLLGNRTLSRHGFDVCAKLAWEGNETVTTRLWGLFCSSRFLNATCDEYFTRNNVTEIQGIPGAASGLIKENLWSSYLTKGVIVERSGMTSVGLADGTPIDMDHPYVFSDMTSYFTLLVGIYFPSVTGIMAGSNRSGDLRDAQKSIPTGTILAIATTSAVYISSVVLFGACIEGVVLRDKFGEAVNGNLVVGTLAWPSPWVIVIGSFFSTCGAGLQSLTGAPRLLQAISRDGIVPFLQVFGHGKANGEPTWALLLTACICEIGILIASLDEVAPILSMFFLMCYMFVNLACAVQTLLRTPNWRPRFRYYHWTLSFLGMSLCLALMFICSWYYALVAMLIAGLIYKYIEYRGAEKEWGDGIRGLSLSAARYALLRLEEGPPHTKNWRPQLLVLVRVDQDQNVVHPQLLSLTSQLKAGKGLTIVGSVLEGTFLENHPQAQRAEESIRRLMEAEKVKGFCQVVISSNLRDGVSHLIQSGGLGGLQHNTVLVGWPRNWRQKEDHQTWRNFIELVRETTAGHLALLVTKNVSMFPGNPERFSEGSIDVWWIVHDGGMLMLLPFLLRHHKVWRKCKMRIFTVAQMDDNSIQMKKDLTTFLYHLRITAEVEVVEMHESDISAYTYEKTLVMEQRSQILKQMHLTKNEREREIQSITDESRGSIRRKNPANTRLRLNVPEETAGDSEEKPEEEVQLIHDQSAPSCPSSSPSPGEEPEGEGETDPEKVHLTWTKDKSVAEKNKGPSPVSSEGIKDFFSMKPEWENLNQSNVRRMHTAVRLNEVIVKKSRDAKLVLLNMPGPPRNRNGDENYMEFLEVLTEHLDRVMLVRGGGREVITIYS

With `CCc1c(SCCC(=O)O)nc2ccccc2c1C`, the normalised thallium flux (F/F0 slope) in experiment [1] was 0.00619. Further, the normalized thallium flux in experiment [2] is 0.00439; in experiment [3] it was 0.0283. Moreover, in experiment [4], the thallium flux rate (normalised fluorescence) is 0.00913 (active). Further, the raw Tl+ flux slope (below DMSO = inhibition, above = activation) in experiment [5] was 0.0166. Besides, the thallium flux slope in experiment [6] was 0.0104.
Turning to `COC(=O)c1sccc1NC(=O)CCC1CCCC1`, in experiment [1], the normalised thallium flux (F/F0 slope) was 0.00664. For the same molecule, the normalized thallium flux in experiment [2] was 0.00434; in experiment [3], 0.032. In addition, in experiment [4], the thallium flux rate (normalised fluorescence) was 0.00709. In experiment [5], the raw Tl+ flux slope (below DMSO = inhibition, above = activation) is 0.0186. In addition, the thallium flux slope in experiment [6] was 0.00941.
Take `O=C(NC(CC(=O)N1CCN(c2ccccc2)CC1)c1ccccc1)c1ccccc1Cl` (stereo unspecified): in experiment [1], the normalised thallium flux (F/F0 slope) was 0.00747. Further, the results for the normalized thallium flux in experiment [2] and in experiment [3] were 0.00528 and 0.0333, respectively. Besides, the thallium flux rate (normalised fluorescence) in experiment [4] was 0.00637. The raw Tl+ flux slope (below DMSO = inhibition, above = activation) in experiment [5] is 0.019. Besides, the thallium flux slope in experiment [6] was 0.00971.
Consider `O=C(Nc1nnc(-c2ccccc2)o1)c1cc(-c2cccs2)nc2ccccc12`, for which the normalised thallium flux (F/F0 slope) in experiment [1] was 0.0238 (active). The normalized thallium flux in experiment [2] is 0.108 (active); in experiment [3] it was 0.0377. The thallium flux rate (normalised fluorescence) in experiment [4] was 0.0864 (active). For the same molecule, the raw Tl+ flux slope (below DMSO = inhibition, above = activation) in experiment [5] is 0.0747 (active). Besides, in experiment [6], the thallium flux slope was 0.0185 (active).
Turning to `O=C(CSCc1ccccc1)N1CCc2ccccc21`, the normalised thallium flux (F/F0 slope) in experiment [1] is 0.00671. Also, the values for the normalized thallium flux in experiment [2] and in experiment [3] were 0.00485 and 0.027, respectively. Moreover, the thallium flux rate (normalised fluorescence) in experiment [4] is 0.0071. Also, the raw Tl+ flux slope (below DMSO = inhibition, above = activation) in experiment [5] is 0.0219 (active). Besides, the thallium flux slope in experiment [6] was 0.00997.
With `S=c1[nH]nc(Nc2ccccc2)s1`, in experiment [1], the normalised thallium flux (F/F0 slope) was 0.00869. Further, the results for the normalized thallium flux in experiment [2] and in experiment [3] were 0.00545 and 0.026 (active), respectively. Further, the thallium flux rate (normalised fluorescence) in experiment [4] was 0.00742. Moreover, the raw Tl+ flux slope (below DMSO = inhibition, above = activation) in experiment [5] is 0.0108 (active). In addition, the thallium flux slope in experiment [6] was 0.00974.
For the molecule `COc1cccc(-c2nc(S(=O)(=O)c3ccccc3)c(N3CCOCC3)o2)c1`, the normalised thallium flux (F/F0 slope) in experiment [1] was 0.00627. Besides, the normalized thallium flux in experiment [2] is 0.0046; in experiment [3], 0.0314. In addition, the thallium flux rate (normalised fluorescence) in experiment [4] was 0.00767. In experiment [5], the raw Tl+ flux slope (below DMSO = inhibition, above = activation) was 0.0193. The thallium flux slope in experiment [6] was 0.0105.
For `c1ccc2c(C[n+]3csc4ccccc43)cccc2c1`, the normalised thallium flux (F/F0 slope) in experiment [1] was 0.0079. Besides, the normalized thallium flux is 0.0261 (active) in experiment [2] and 0.0399 (active) in experiment [3]. For the same molecule, the thallium flux rate (normalised fluorescence) in experiment [4] is 0.0169 (active). Moreover, the raw Tl+ flux slope (below DMSO = inhibition, above = activation) in experiment [5] is 0.0315 (active). In addition, the thallium flux slope in experiment [6] is 0.0219 (active).
As to `S=C(NN=C1CCN(Cc2ccccc2)CC1)NC1CCCCC1`, in experiment [1], the normalised thallium flux (F/F0 slope) was 0.0184. Moreover, the normalized thallium flux in experiment [2] was 0.00465; in experiment [3], 0.0249 (active). In addition, the thallium flux rate (normalised fluorescence) in experiment [4] is 0.00811. Further, the raw Tl+ flux slope (below DMSO = inhibition, above = activation) in experiment [5] was 0.0155 (active). In addition, in experiment [6], the thallium flux slope was 0.0111.
`O=C(CSc1nnc(-c2cccs2)n1Cc1ccccc1)N1CCc2ccccc2C1`: the normalised thallium flux (F/F0 slope) in experiment [1] was 0.00645. In addition, the normalized thallium flux was 0.00334 (active) in experiment [2] and 0.0237 (active) in experiment [3]. Further, in experiment [4], the thallium flux rate (normalised fluorescence) was 0.00608 (active). The raw Tl+ flux slope (below DMSO = inhibition, above = activation) in experiment [5] was 0.0136 (active). Besides, the thallium flux slope in experiment [6] was 0.00891 (active).
As for `O=C(NNc1ccccc1Cl)C(O)(c1cccc(C(F)(F)F)c1)c1cccc(C(F)(F)F)c1`, the normalised thallium flux (F/F0 slope) in experiment [1] was 0.0066. For the same molecule, the normalized thallium flux is 0.018 (active) in experiment [2] and 0.035 in experiment [3]. Besides, the thallium flux rate (normalised fluorescence) in experiment [4] was 0.0219 (active). The raw Tl+ flux slope (below DMSO = inhibition, above = activation) in experiment [5] is 0.0285 (active). Besides, the thallium flux slope in experiment [6] was 0.018 (active).
In the case of `COc1cccc(CNC(=O)Cc2csc(Nc3nc(=S)[nH]c4ccccc34)n2)c1`, in experiment [1], the normalised thallium flux (F/F0 slope) was 0.0104. For the same molecule, the normalized thallium flux in experiment [2] was 0.0662 (active); in experiment [3], 0.0329. The thallium flux rate (normalised fluorescence) in experiment [4] was 0.0306 (active). The raw Tl+ flux slope (below DMSO = inhibition, above = activation) in experiment [5] is 0.0519 (active). The thallium flux slope in experiment [6] was 0.0141 (active).
As for `COc1ccc(CNC(=O)CCn2cccc2)cc1`, the normalised thallium flux (F/F0 slope) in experiment [1] was 0.0171. For the same molecule, the normalized thallium flux was 0.00443 in experiment [2] and 0.0307 in experiment [3]. The thallium flux rate (normalised fluorescence) in experiment [4] is 0.00777. Moreover, the raw Tl+ flux slope (below DMSO = inhibition, above = activation) in experiment [5] is 0.0168. In experiment [6], the thallium flux slope is 0.0101.
`O=C(CNC(=O)c1ccco1)OCC(=O)c1ccccc1`: the normalised thallium flux (F/F0 slope) in experiment [1] is 0.00594. In addition, the normalized thallium flux in experiment [2] was 0.00472; in experiment [3] it was 0.0319. In addition, the thallium flux rate (normalised fluorescence) in experiment [4] was 0.00754. The raw Tl+ flux slope (below DMSO = inhibition, above = activation) in experiment [5] is 0.0197. Further, in experiment [6], the thallium flux slope was 0.01.
Turning to `Oc1c(C=Nc2cccc3nsnc23)ccc2ccccc12`, in experiment [1], the normalised thallium flux (F/F0 slope) is 0.00934. In addition, the results for the normalized thallium flux in experiment [2] and in experiment [3] were 0.00749 and 0.0296, respectively. For the same molecule, the thallium flux rate (normalised fluorescence) in experiment [4] was 0.00781. In addition, in experiment [5], the raw Tl+ flux slope (below DMSO = inhibition, above = activation) is 0.0438. The thallium flux slope in experiment [6] was 0.0106.
As to `Cc1cc(C)nc(SC(C)C(=O)N/N=C/c2cccs2)n1` (stereo unspecified), the normalised thallium flux (F/F0 slope) in experiment [1] is 0.00759. Moreover, the normalized thallium flux was 0.00586 in experiment [2] and 0.0302 in experiment [3]. In experiment [4], the thallium flux rate (normalised fluorescence) was 0.00741. Moreover, the raw Tl+ flux slope (below DMSO = inhibition, above = activation) in experiment [5] was 0.0216. Also, the thallium flux slope in experiment [6] is 0.00957.
Consider `CN(C)c1nc(=Nc2cccc(Cl)c2)ss1`, for which the normalised thallium flux (F/F0 slope) in experiment [1] is 0.0466 (active). Further, the normalized thallium flux in experiment [2] is 0.104 (active); in experiment [3], 0.0563 (active). Further, the thallium flux rate (normalised fluorescence) in experiment [4] was 0.0721 (active). In addition, the raw Tl+ flux slope (below DMSO = inhibition, above = activation) in experiment [5] was 0.0696 (active). The thallium flux slope in experiment [6] was 0.0487 (active).
Consider `CCOc1ccc(NC(=O)CN(C)CC(=O)Nc2cccc(Cl)c2C)cc1OCC`, for which the normalised thallium flux (F/F0 slope) in experiment [1] was 0.00801. Also, the normalized thallium flux in experiment [2] was 0.00595; in experiment [3], 0.0338. Further, the thallium flux rate (normalised fluorescence) in experiment [4] is 0.00749. Besides, in experiment [5], the raw Tl+ flux slope (below DMSO = inhibition, above = activation) was 0.0213. The thallium flux slope in experiment [6] is 0.0107.
Regarding `c1cncc(-c2nnc3n2C2(CCCCC2)Cc2ccccc2-3)c1`, in experiment [1], the normalised thallium flux (F/F0 slope) is 0.0161. The normalized thallium flux in experiment [2] is 0.00468; in experiment [3], 0.0275. Besides, in experiment [4], the thallium flux rate (normalised fluorescence) is 0.00718. Also, the raw Tl+ flux slope (below DMSO = inhibition, above = activation) in experiment [5] was 0.0153. In addition, the thallium flux slope in experiment [6] is 0.00983.
On to `O=c1oc2ccccc2cc1-c1cn(-c2ccccc2)c(=S)[nH]1`, for which, in experiment [1], the normalised thallium flux (F/F0 slope) is 0.00633. Besides, the normalized thallium flux was 0.0198 (active) in experiment [2] and 0.0319 in experiment [3]. Besides, in experiment [4], the thallium flux rate (normalised fluorescence) was 0.0191 (active). The raw Tl+ flux slope (below DMSO = inhibition, above = activation) in experiment [5] is 0.0289 (active). In addition, the thallium flux slope in experiment [6] was 0.0141 (active).
For `Oc1ccccc1/C=N/n1c(-c2cccs2)n[nH]c1=S`, in experiment [1], the normalised thallium flux (F/F0 slope) is 0.02 (active). Moreover, the normalized thallium flux in experiment [2] was 0.0602 (active); in experiment [3], 0.0326. Also, the thallium flux rate (normalised fluorescence) in experiment [4] was 0.0173 (active). Moreover, the raw Tl+ flux slope (below DMSO = inhibition, above = activation) in experiment [5] was 0.0288 (active). In addition, the thallium flux slope in experiment [6] is 0.0224 (active).

The values are drawn from PubChem BioAssay.
